Sampled rows, rich in hits. Any-hit rate of the full collection: about 21%.
DRD3 agonist – D3 dopamine receptor (human) agonism | P35462 | D3R DiscoveRx beta-arrestin cells, luminescence, 90 min | max activation, % | 0.58% of 410,000 active; in the data active = max activation above about 30%; note: 0% is about no effect
Target sequence (P35462 whole entry, looked up): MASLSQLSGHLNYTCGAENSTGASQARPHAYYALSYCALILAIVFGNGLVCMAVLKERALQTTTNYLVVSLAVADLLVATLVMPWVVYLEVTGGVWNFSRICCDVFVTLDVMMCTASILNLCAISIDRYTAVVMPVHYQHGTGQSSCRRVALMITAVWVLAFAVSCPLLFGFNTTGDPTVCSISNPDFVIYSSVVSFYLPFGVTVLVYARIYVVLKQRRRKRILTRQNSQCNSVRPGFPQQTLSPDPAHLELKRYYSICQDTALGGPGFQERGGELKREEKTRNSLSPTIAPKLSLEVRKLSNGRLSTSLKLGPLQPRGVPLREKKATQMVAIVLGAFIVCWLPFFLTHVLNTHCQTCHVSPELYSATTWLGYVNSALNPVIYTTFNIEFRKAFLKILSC
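Agonist-mode cell screen: cells plated at 1500/well and incubated overnight at 37 °C, then exposed to library compounds for 90 min at 37 °C. Detection reagent was added for 30–60 min at room temperature, and luminescence was read.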
IL-1B inflam inh – inflammasome signaling inhibition, IL-1 beta readout; THP-1 LPS/ATP IL-1B secretion, AlphaLISA, 16 h; stronger effect = lower value; activity change, % at 57.5 µM; 4.7% of 360,000 active; AID 743279; in the data active = activity change below about -50%; inconclusive = mostly about -30% to -49%; note: % is set by controls: 0 for no effect and ±100 for the full control effect
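Secreted IL-1B measured by AlphaLISA bead assay after 16 h compound exposure of THP-1 cells; compounds (final up to 57.5 uM) added 1 h before LPS (250 ng/mL) and ATP (1.25 mM) stimulation; lower signal means less secretion.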
D3 antag – blocks the human D3 dopamine receptor | D3R cells, DiscoveRx beta-arrestin luminescence, antagonist mode; stronger effect = lower value | 2.5% of 360,000 active | max response, negative = inhibition, % | P35462 | AID 652054; in the data active = max response below about -50%; inconclusive = no clear call, values can overlap the other calls; note: % is set by controls: 0 for no effect and ±100 for the full control effect
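Cells expressing the human receptor were seeded at 1500 cells/well, incubated overnight at 37 degrees C in 5% CO2, then exposed to library compounds with dopamine controls for 90 minutes at 37 degrees C before luminescent detection.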
TDP1 cell noCPT – qHTS for Inhibitors of human tyrosyl-DNA phosphodiesterase 1 (TDP1): qHTS in cells in absence of CPT; Potency, µM (top dose mostly 46.2 µM), for the others: at the top dose activity change, negative = growth inhibition, most hits filed as inhibitors; 15% of 420,000 active; DT40 Tdp1-/- hTDP1 cells, no CPT, ATP luminescence, 48 h; note: potency is the fitted concentration of half-maximal effect; % is set by controls: 0 for no effect and ±100 for the full control effect; nearly all actives have a fitted effect of over 55% in size
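Growth kinetics read by CellTiter-Glo luminescence after ≥48 hr at 37 °C. Cells: DT40 Tdp1-/- stably carrying human TDP1, 400 per well, compound exposure in the absence of CPT (DMSO vehicle).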
ClpP mod – qHTS Assay for Activators of ClpP. ATP-dependent Clp protease proteolytic subunit (Bacillus subtilis (strain 168)), P80244. purified B. subtilis ClpP, FRET peptide cleavage, 20 min. Potency, µM (highest dose often 57.5 µM), inactives show at the top dose activity change, negative = active. 1.9% of 340,000 active. AID 651965, 2013; active = well fitted falling curve with a large enough effect; inconclusive = small, poorly fitted or top-dose-only effect; inactive = no such curve, though single readings can be large or run the other way; note: potency is the fitted concentration of half-maximal effect; the source files actives as falling curves though it sought activators and does not explain the sign; nearly all actives have a fitted effect of over 65% in size
Target sequence (P80244 whole entry, looked up): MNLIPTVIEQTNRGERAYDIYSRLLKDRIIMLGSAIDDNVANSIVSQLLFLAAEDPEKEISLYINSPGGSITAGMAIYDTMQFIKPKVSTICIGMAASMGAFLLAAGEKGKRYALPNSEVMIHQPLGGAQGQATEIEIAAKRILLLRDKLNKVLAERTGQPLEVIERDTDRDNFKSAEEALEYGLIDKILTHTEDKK
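Buffer: 100 mM Tris/HCl pH8, 100 mM KCl, 0.05% low protease BSA, 2.5% glycerol, 0.01% Tween-20. ClpP 10 microg/mL final; 20 min RT; delta FRET normalized to ADEP and DMSO controls.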
DT40 TDP1 CPT – DT40-hTDP1 cell growth loss with CPT; chicken DT40 Tdp1-/-;hTDP1 cells + 20 nM CPT, ATP luminescence, 48 h; Potency, µM (titrated, usually from 46.2 µM), for inactives: at the highest dose activity change, negative = growth inhibition, actives largely listed as inhibitors; 12% of 420,000 active; AID 686979; note: potency is the fitted concentration of half-maximal effect; % is set by controls: 0 for no effect and ±100 for the full control effect; nearly all actives have a fitted effect of over 55% in size
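Chicken DT40 Tdp1-/- cells stably complemented with human TDP1 were seeded at 400 cells/well in medium containing 20 nM camptothecin, exposed to pin-transferred compounds, and grown at 37 °C for at least 48 hr. Viability was read as ATP luminescence.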
* = called active by the depositor; ? = inconclusive; · = no result shown; [ ] = another dose, or the depositor's remark. Unless noted, calls come from the whole dose curve; as a rule, active = well fitted inhibition curve with a large enough effect; inconclusive = small, poorly fitted or top-dose-only effect; inactive = flat fitted curve, though single readings scatter.

SMILES	DRD3 agonist	IL-1B inflam inh	D3 antag	TDP1 cell noCPT	ClpP mod	DT40 TDP1 CPT
CCCC1CCC(C(=O)Nn2c(C)nc3ccccc3c2=O)CC1 (centres undefined)	-2	10	9	?	-7%	-20%
CCOC(=O)c1c(NC(=O)c2cc(C)on2)c2cc([N+](=O)[O-])ccc2n1C	-4	-1	-12	9%	0%	8%
O=C(Nc1ccc(S(=O)(=O)N2CCCC2)cc1)c1ccc2c(=O)n3c(nc2c1)CCCCC3	7	-5	35	16µM*	-30%	?
CC(OC(=O)C1=COCCO1)C(=O)Nc1ccc(Oc2ccccc2)cc1 (centres undefined)	0	-14	?	?	1%	13µM*
O=C(/C=C/c1ccc2c(c1)OCO2)c1cccnc1	-5	?	-12	?	-3%	?
COc1ccc2c(c1)CCCC(Br)C2=O (centres undefined)	0	-67*	-7	3.3µM*	-1%	5.2µM*
Cc1nn(C2CCS(=O)(=O)C2)c(C)c1CN(C)C(=O)c1ccc(F)cc1 (centres undefined)	0	4	-22	-13%	-3%	-4%
CCN(CC(=O)NCc1ccc(Cl)cc1)C(=O)C(C)Sc1ccccc1 (centres undefined)	2	4	17	-8%	-1%	?
CCOC(=O)C1CCN(C(=O)c2cccnc2Oc2ccccc2)CC1	-12	-1	-8	-13%	·	-4%
Cc1ccc(-n2ncc(C(=O)NCc3ccc4c(c3)OCO4)c2C2CCN(C(=O)OC(C)(C)C)CC2)cc1C	1	·	·	?	-4%	23µM*
CC(C)CCC(CCNCc1ccccn1)c1ccc(Cl)cc1 (centres undefined)	-20	-98*	-4	15µM*	·	-89%
Cc1cccc(-n2c(C)cc(/C=C3/C(=N)N4C(c5ccccc5)=CSC4=NC3=O)c2C)c1	-1	16	6	21µM*	-1%	?
CC(=O)c1ccc(N2CCN(C(=O)c3ccc(S(=O)(=O)NCc4ccco4)cc3)CC2)cc1	3	-27	-5	16µM*	·	21µM*
Cc1cc(=O)n2[nH]c(=O)c(N=Nc3ccccc3)c2[nH]1	-4	19	-84*	?	1%	-21%
O=C1CCc2cc(S(=O)(=O)NCCC(=O)NC3CCCCC3)ccc2N1	3	10	-3	22%	-1%	7%
COc1ccc(NC(=O)CN(C)S(=O)(=O)c2ccc3nc(C)sc3c2)cc1	4	·	·	-11%	1%	-19%
COc1cccc(OCC(=O)Nc2cc(Cl)ccc2Oc2ccccc2)c1	14	-2	36	9%	0%	-12%
Cc1cc(OCCn2c(CCNC(=O)C3CCCCC3)nc3ccccc32)ccc1Cl	-13	·	·	?	0%	?
Cc1ccc(N2CC(NC(=O)c3cccs3)CC2=O)cc1C (centres undefined)	4	·	·	?	-2%	?
COc1ccc(C(=O)NN/C(C)=C/C(=O)C(F)(F)C(F)(F)C(F)(F)F)cc1	3	11	2	-21%	3.2µM*	-4%
Cc1cc(/C=C2\C=Cc3ccccc32)cc(C)c1[N+](=O)[O-]	·	·	·	?	-2%	?
O=C(CC(O)(c1ccccc1)c1ccccc1)Nc1ccccn1	3	21	2	?	1%	15µM*
COCCNC(=O)c1cc2c(c(-c3cccc(-c4cc5ccccc5o4)c3)n1)[C@@H](CCO)N(S(=O)C(C)(C)C)C2 (some centres undefined)	4	-19	30	?	-13%	16µM*
Cc1ccc(NC(=O)CCNC(=O)c2ccc(Cl)cc2)cc1C	-11	?	-4	8%	-3%	5%
CCSc1ccccc1C(=O)N1CCC2(CC1)CC(=O)c1ccccc1O2	3	-1	-7	16µM*	?	-46%
SMILES	DRD3 agonist	IL-1B inflam inh	D3 antag	TDP1 cell noCPT	ClpP mod	DT40 TDP1 CPT
Cn1c(OCc2cccnc2)nc2c1c(=O)n(Cc1ccc(Cl)cc1)c(=O)n2C	12	18	32	18µM*	-3%	12µM*
CCc1nc2c(cnn2-c2ccc(Cl)cc2)c(=O)n1-c1ccc(OC)cc1	6	?	35	?	-1%	?
COc1ccc2c(c1)OC[C@H]1[C@H]2N2C(=O)c3cc(Cl)ccc3NC(=O)[C@@]2(C)[C@H]1c1ccccc1	-12	?	?	?	-15%	?
Cc1cnc(-n2ncc(C(=O)NCCN3CCOCC3)c2-c2cccs2)nc1-c1ccc(F)cc1	·	·	·	-29%	·	9%
COc1ccccc1OCC(=O)Nc1cc(C(F)(F)F)ccc1-n1cncn1	1	-4	8	-30%	2%	-4%
COc1cc2cc(CNc3ccc(C)cc3)c(=O)n(CC(=O)Nc3ccc(F)cc3F)c2cc1OC	-7	·	·	16µM*	4%	?
CC(=O)c1ccc(-c2cnc3c(NC=O)cc(-c4ccc(S(C)(=O)=O)cc4)cn23)cc1	8	-4	195	7.3µM*	-26%	8.2µM*
COc1cccc(C(=O)NCC2Cc3cccc(-c4nc(C)cnc4C)c3O2)c1OC (centres undefined)	·	·	·	?	·	17%[9.04 µM]
CC(=O)N(c1ccccc1Cl)S(=O)(=O)c1ccc(Cl)cc1	8	-17	15	-28%	0%	11%
Cc1ccc2nc(SC(C(=O)c3ccccc3)c3ccccc3)nc(C)c2c1 (centres undefined)	-8	31	?	15µM*	?	?
COc1ccc(NC(=O)c2c(NCc3cccs3)sc3c2CCCCC3)cc1	-21	·	·	9.2µM*	-4%	9.2µM*
COc1cc(CNc2ncc(-c3ccc(Cl)cc3)n2C)cc(OC)c1OC	-8	-19	32	2.1µM*	?	13µM*
Cc1ccc(C)c(NC(=O)Cn2ncc3c(C)n(Cc4ccc(F)cc4)c(C)c3c2=O)c1	0	·	·	?	3%	?
[N-]=[N+]=NCCN1CCN(CCc2ccccc2)CCC1=O	5	22	14	-1%	-5%	3%
Cc1ccc(C)c(S(=O)(=O)N2CCN(C(=O)CCc3c[nH]c4ccccc34)CC2)c1	-3	-6	7	-22%	1%	-5%
CCOC(=O)c1cc2c(c(CCO)n1)[C@H](CCO)N(S(=O)C(C)(C)C)C2 (some centres undefined)	2	15	0	10%	-15%	-9%
